The list is not random: actives were taken first. Their share in the collection is about 10%.
BAZ2B inh: BAZ2B (human) inhibition; Q9UIF8; AlphaScreen BAZ2B-H3K14Ac peptide displacement; Potency, µM (highest dose often 114 µM), actives largely listed as inhibitors; 360,000 tested, 4.4% active; AID 504333; note: nearly all actives have a fitted effect of over 60% in size
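AlphaScreen luminescence quantifies BAZ2B engagement of H3K14Ac peptide; the protein and biotinylated peptide are both at 50 nM final, buffer PBS pH 7.4 with 0.01% Tween-20, all steps at room temperature.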
L3MBTL1 block: L3MBTL1 (human) inhibition; Q9Y468; AlphaScreen L3MBTL1–H3K9me1 peptide binding; Potency, µM (series often up to 57.1 µM), usual class: inhibitors; 230,000 tested, 0.66% active; note: nearly all actives have a fitted effect of over 60% in size
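AlphaScreen proximity signal between nickel-chelate acceptor and streptavidin donor beads (final 10 ug/mL) reports binding of 50 nM L3MBTL1 to 75 nM biotin-H3 K9me1 peptide; complex incubated with compounds 30 min at room temperature; cefsulodin titration as control.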
JMJD2A Tudor: blocks the human JMJD2A Tudor domain; AlphaScreen JMJD2A-Tudor / H3K4me3 peptide binding; 390,000 tested, 4.4% active; AID 504339; Potency, µM (doses to about 114 µM), actives largely listed as inhibitors; O75164; note: nearly all actives have a fitted effect of over 50% in size
GLS inhibitor: blocks human kidney-isoform glutaminase activity; O94925; GLS enzymatic activity, qHTS titration; 410,000 tested, 0.21% active; Potency, µM (doses to about 45.5 µM), usual class: inhibitors
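Coupled fluorescence readout: glutamate oxidase/HRP/Amplex Red detect glutamate formed by hKGA from L-glutamine (1 mM solution added). Buffer 45 mM KH2PO4 pH 8.2, 0.02% Tween-20; reads at t0 and 30 min RT.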
HP1b binding inh: inhibitors of HP1-beta chromodomain binding to methylated histone tails; P83916; AlphaScreen HP1-beta / biotin-H3K9me3 peptide binding; Potency, µM (series often up to 114 µM), most hits filed as inhibitors; 390,000 tested, 0.56% active; note: nearly all actives have a fitted effect of over 70% in size
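HP1-beta protein (50 nM final) preincubated 30 min at room temperature with biotinylated H3(1-18)K9me3 peptide (50 nM) in PBS pH 7.4, 0.01% Tween-20, then compound added for 30 min. AlphaScreen streptavidin donor/nickel chelate acceptor beads (10 ug/mL final), 30 min dark, luminescence read.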
G9a block: G9a (human) methyltransferase inhibition; Q96KQ7; G9a H3K9 monomethylation, AlphaScreen, 2 h; Potency, µM (titrated, usually from 102 µM), usual class: inhibitors; 350,000 tested, 8.8% active; AID 504332; note: nearly all actives have a fitted effect of over 75% in size
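Using a bead-based AlphaScreen, monomethylated H3K9 product from 2 h room-temperature reactions (G9a 20 nM, peptide 500 nM, SAM 20 uM) was detected with 0.5 ug/mL rabbit anti-H3K9me1 antibody.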
Hits are given with their value; [ ] = remark or other dose. Calls come from the whole dose curve; as a rule, active = well fitted curve in the direction sought with a large enough effect; inconclusive = small, poorly fitted or top-dose-only effect, or another doubt; inactive = no such curve, though single readings can be large; an effect the other way counts as inactive or inconclusive.

For Nc1cccc2[nH]c(C(F)(F)F)nc12 the results were BAZ2B inh 56µM, L3MBTL1 block inconclusive, JMJD2A Tudor inconclusive, GLS inhibitor inactive, HP1b binding inh inconclusive and G9a block 28µM.
`Oc1ccc(/C=N/N2CCN(C3c4ccccc4-c4ccccc43)CC2)cc1O` gave BAZ2B inh 40µM, L3MBTL1 block inactive, JMJD2A Tudor 40µM, GLS inhibitor 11µM and HP1b binding inh 50µM.
`O=C(O)C1=NN(c2cc(Cl)c(S(=O)(=O)O)cc2Cl)C(=O)C1` gave JMJD2A Tudor 6.3µM, GLS inhibitor 1.1µM and HP1b binding inh inactive.
For CCN(CC)c1nn2c(=O)c(C(=O)NCCc3ccc(C)cc3)cnc2s1 the results were BAZ2B inh inactive, JMJD2A Tudor inactive, GLS inhibitor inactive, HP1b binding inh inactive and G9a block inactive.
`CCOC(=O)CCCCC(=O)c1[nH]c(=O)[nH]c1Cn1cnc2ccccc21` gave BAZ2B inh 35µM, L3MBTL1 block inactive, JMJD2A Tudor inconclusive, GLS inhibitor inactive, HP1b binding inh inactive and G9a block inconclusive.
CCN(CC)CCNS(=O)(=O)c1ccc2[nH]cc(C(=O)O)c(=O)c2c1 was read as BAZ2B inh inconclusive, L3MBTL1 block inconclusive, JMJD2A Tudor 56µM, GLS inhibitor inactive, HP1b binding inh inactive and G9a block inconclusive.
CCOc1cccc(CC(=O)N2CCc3c([nH]c4ccccc34)C2c2ccc(C)cc2)c1OCC (stereo not given) was read as BAZ2B inh inactive, JMJD2A Tudor inconclusive, GLS inhibitor inactive, HP1b binding inh inactive and G9a block inconclusive.
Screening Cc1ccc2c(Sc3ccc(Cl)cc3)c(C(=O)N3CCC(C)CC3)[nH]c2c1 returned BAZ2B inh inactive, JMJD2A Tudor inactive, GLS inhibitor inactive, HP1b binding inh inactive and G9a block inactive.
Screening Cc1ccc(NC2=C(N3CCCCC3)C(=O)c3ccccc3C2=O)cc1 returned BAZ2B inh inactive, L3MBTL1 block inactive, JMJD2A Tudor 14µM, GLS inhibitor inactive, HP1b binding inh inconclusive and G9a block 5.6µM.
`COc1ccc(OCC(O)Cn2cnc(-c3ccc(Br)cc3)c2)cc1` (stereo not given) gave BAZ2B inh inactive, L3MBTL1 block inactive, JMJD2A Tudor inactive, GLS inhibitor inactive, HP1b binding inh inactive and G9a block 18µM.
For Cn1c(Cc2ccccc2)nnc1SCC(=O)Nc1ccccc1 the results were BAZ2B inh inactive, L3MBTL1 block inactive, JMJD2A Tudor inactive, GLS inhibitor inactive, HP1b binding inh inactive and G9a block inactive.
CC1=NN(c2ccccc2)C(=O)C1N=Nc1ccc(N)cc1 (stereo not given) was read as BAZ2B inh 12.6µM, L3MBTL1 block 25.1µM, JMJD2A Tudor inconclusive, GLS inhibitor inactive, HP1b binding inh inconclusive and G9a block inconclusive.
For Cc1nc(NCCc2ccccc2)sc1C(=O)O the results were BAZ2B inh inactive, JMJD2A Tudor inactive, GLS inhibitor inactive, HP1b binding inh inactive and G9a block inactive.
For Cc1ccc(N2NC(=O)/C(=C\c3cc4c(cc3[N+](=O)[O-])OCO4)C2=O)cc1C the results were BAZ2B inh 44.7µM, L3MBTL1 block inactive, JMJD2A Tudor inconclusive, GLS inhibitor inconclusive, HP1b binding inh inconclusive and G9a block 25.1µM.
For CCOC(=O)c1ccc(CN(Cc2ccc(OC)cc2)S(=O)(=O)c2cccc(C(F)(F)F)c2)cc1 the results were BAZ2B inh inactive, JMJD2A Tudor inactive, GLS inhibitor inactive, HP1b binding inh inactive and G9a block inactive.
For C[C@@H]1O[C@@H](O[C@@H]2[C@@H](O)[C@H](OCCc3ccc(O)c(O)c3)O[C@H](CO)[C@H]2OC(=O)/C=C/c2ccc(O)c(O)c2)[C@H](O)[C@H](O)[C@H]1O the results were L3MBTL1 block inconclusive, JMJD2A Tudor 18µM, GLS inhibitor inconclusive and HP1b binding inh inconclusive.
Screening CN1CCc2c1nc1ccccc1c2N=C1CCCN1Cc1ccccc1 returned BAZ2B inh inactive, L3MBTL1 block inactive, JMJD2A Tudor 45µM, GLS inhibitor inactive, HP1b binding inh inactive and G9a block inactive.
`CCN1CCN(c2cc3c(cc2F)c(=O)c(C(=O)O)cn3C2CC2)CC1` gave BAZ2B inh inconclusive, L3MBTL1 block inactive, JMJD2A Tudor inactive, GLS inhibitor inactive, HP1b binding inh inactive and G9a block 31.6µM.
`COc1nccnc1NS(=O)(=O)c1ccc(NC(=S)NC(=O)c2ccc(F)c(F)c2)cc1` gave BAZ2B inh inconclusive, L3MBTL1 block inactive, JMJD2A Tudor inactive, GLS inhibitor inactive, HP1b binding inh inactive and G9a block 50µM.
For COc1ccc(Cl)cc1-c1csc(N)n1 the results were BAZ2B inh inactive, L3MBTL1 block inactive, JMJD2A Tudor inactive, GLS inhibitor inactive, HP1b binding inh inactive and G9a block inactive[0.501 µM].
For O=C(Nc1nnc(-c2cccs2)s1)c1cccc(F)c1 the results were BAZ2B inh inactive, L3MBTL1 block inactive, JMJD2A Tudor inactive, GLS inhibitor inactive, HP1b binding inh inactive and G9a block 31.6µM.
Screening CCN1CCN(S(=O)(=O)c2ccc3ccccc3c2)CC1 returned BAZ2B inh inactive, JMJD2A Tudor inactive, GLS inhibitor inactive, HP1b binding inh inactive and G9a block inactive.
Screening COc1cccc(C2SCC(=O)N2c2ccc(Cl)cc2)c1OC (stereo not given) returned BAZ2B inh inactive, L3MBTL1 block inactive, JMJD2A Tudor inactive, GLS inhibitor inactive, HP1b binding inh inactive and G9a block inactive.
`COc1cc(Cl)c(C)cc1NC(=O)CNC(=O)Cn1ccc2ccccc2c1=O` gave BAZ2B inh inactive, JMJD2A Tudor inactive, GLS inhibitor inactive, HP1b binding inh inactive and G9a block inactive.
For CCCC12CN3CC(C)(CN(C1)C3c1ccc(OCc3ccccc3)cc1)C2=O (stereo not given) the results were BAZ2B inh inactive, JMJD2A Tudor inactive, GLS inhibitor inactive, HP1b binding inh inactive and G9a block inactive.
COc1ccc(-n2c(C)cc(-c3csc(N)n3)c2C)cc1 was read as BAZ2B inh 44.7µM, L3MBTL1 block inactive, JMJD2A Tudor 44.7µM, GLS inhibitor inactive, HP1b binding inh inconclusive and G9a block 8.91µM.
Screening CC(=O)Nc1ccc(S(=O)(=O)NNC(=O)c2ccc3c(c2)OCO3)cc1 returned BAZ2B inh inactive, JMJD2A Tudor 11µM, GLS inhibitor inactive, HP1b binding inh inactive and G9a block inactive[12.7 µM].
`O=C(C1CCC1)N1CCCc2cc(S(=O)(=O)N3CCN(c4cccc(Cl)c4)CC3)ccc21` gave BAZ2B inh inactive, JMJD2A Tudor inactive, GLS inhibitor inactive, HP1b binding inh inactive and G9a block inactive.
Screening Cc1cccc(-n2c(=S)[nH]c3sc4c(c3c2=O)CCc2ccccc2-4)c1 returned BAZ2B inh inconclusive, JMJD2A Tudor inconclusive, GLS inhibitor 10µM, HP1b binding inh 7.08µM and G9a block inconclusive.
Cc1nn(-c2ccccc2)cc1/C=N/NC(N)=S was read as BAZ2B inh inactive, L3MBTL1 block inactive, JMJD2A Tudor inactive, GLS inhibitor inactive, HP1b binding inh inactive and G9a block inactive.
